# Measurements as given in PubChem BioAssay (EPA / NIEHS).
# Results filed as inconclusive are left out. Activity calls are given as the source filed them. The calls were made as follows, unless noted: active = hit-call score of the fitted dose curve at least 0.9, where 1 is the maximum; inconclusive = response in the unintended direction; inactive = score below 0.9.
# Experiments:
# [1] = biological target: Androgen receptor (Homo sapiens) (UniProt P10275); assay: ATG_AR_TRANS: Attagene TRANS-FACTORIAL HepG2 Assay for human Androgen Receptor (AR) (AID 2282973); settings: HepG2 Attagene TRANS-FACTORIAL AR reporter transcription
# Chain of Androgen receptor (Homo sapiens) (P10275 whole entry, looked up, the tested form may be a part): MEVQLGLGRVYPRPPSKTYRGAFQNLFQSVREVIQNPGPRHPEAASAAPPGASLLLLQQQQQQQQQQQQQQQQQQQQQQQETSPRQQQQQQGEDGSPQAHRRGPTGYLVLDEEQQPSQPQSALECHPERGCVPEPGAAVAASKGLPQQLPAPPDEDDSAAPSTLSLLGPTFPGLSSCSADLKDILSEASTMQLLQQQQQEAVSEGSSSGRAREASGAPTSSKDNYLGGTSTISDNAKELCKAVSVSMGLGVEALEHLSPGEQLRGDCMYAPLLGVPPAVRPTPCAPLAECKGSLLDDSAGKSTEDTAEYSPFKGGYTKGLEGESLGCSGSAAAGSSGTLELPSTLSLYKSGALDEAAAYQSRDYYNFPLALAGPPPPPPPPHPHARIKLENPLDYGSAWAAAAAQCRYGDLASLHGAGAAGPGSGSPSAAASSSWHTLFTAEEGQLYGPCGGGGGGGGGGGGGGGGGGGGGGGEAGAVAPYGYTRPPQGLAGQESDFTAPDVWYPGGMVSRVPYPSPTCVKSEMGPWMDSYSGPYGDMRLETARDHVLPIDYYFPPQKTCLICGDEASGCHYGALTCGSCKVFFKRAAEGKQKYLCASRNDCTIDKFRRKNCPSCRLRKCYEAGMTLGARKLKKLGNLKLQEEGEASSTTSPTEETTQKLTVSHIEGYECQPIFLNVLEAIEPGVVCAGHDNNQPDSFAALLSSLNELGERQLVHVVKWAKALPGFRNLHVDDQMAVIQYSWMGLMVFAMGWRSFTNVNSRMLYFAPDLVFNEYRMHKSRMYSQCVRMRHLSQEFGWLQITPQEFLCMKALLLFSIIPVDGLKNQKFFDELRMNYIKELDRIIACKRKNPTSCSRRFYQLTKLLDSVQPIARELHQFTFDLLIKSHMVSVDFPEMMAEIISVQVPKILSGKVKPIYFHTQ
# Procedure, shortened: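 Steps: transfect HepG2 with multiple GAL4-UAS reporter transcription units (TRANS format, exogenous NR-Gal4 protein); dose 24 h; isolate RNA, reverse-transcribe, PCR-amplify, FAM-label, HpaI-digest; resolve by capillary electrophoresis. Positive direction vs DMSO.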
# [2] = biological target: human Phosphatase and Tensin Homolog (PTEN), PTEN (gene 5728) (UniProt P60484); assay: NVS_ENZ_hPTEN: NovaScreen (NVS) Enzymatic Assay for human Phosphatase and Tensin Homolog (PTEN) (AID 2283203)
# Chain of human Phosphatase and Tensin Homolog (PTEN), PTEN (gene 5728) (P60484 whole entry, looked up): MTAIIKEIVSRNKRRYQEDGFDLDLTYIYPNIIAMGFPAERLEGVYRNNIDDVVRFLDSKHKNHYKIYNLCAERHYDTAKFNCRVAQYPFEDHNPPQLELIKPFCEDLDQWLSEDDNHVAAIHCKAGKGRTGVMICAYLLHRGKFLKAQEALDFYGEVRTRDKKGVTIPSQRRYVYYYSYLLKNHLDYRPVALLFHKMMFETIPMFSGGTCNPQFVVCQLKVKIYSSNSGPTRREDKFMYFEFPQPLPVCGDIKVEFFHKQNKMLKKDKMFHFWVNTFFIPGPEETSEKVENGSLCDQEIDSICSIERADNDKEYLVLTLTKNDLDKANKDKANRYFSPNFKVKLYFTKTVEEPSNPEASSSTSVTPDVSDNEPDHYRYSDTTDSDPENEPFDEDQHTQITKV
# Procedure, shortened: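 Cell-free recombinant human PTEN with fluorescent substrate; product separated by electrophoretic mobility shift and read by fluorescence 1 h after dosing. Primary screen in duplicate at 25 uM, actives followed in concentration series versus DMSO.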
# [3] = biological target: Norway rat Vesicular Monoamine Transporter (VMAT2), neurotransmitter transporter, Slc18a2 (gene 25549) (UniProt Q01827); assay: NVS_TR_rVMAT2: NovaScreen (NVS) Transporter Assay for Norway rat Vesicular Monoamine Transporter (VMAT2), neurotransmitter transporter (AID 2283376);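 also: actives lower the bound radioligand signal below the DMSO level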
# Chain of Norway rat Vesicular Monoamine Transporter (VMAT2), neurotransmitter transporter, Slc18a2 (gene 25549) (Q01827 whole entry, looked up): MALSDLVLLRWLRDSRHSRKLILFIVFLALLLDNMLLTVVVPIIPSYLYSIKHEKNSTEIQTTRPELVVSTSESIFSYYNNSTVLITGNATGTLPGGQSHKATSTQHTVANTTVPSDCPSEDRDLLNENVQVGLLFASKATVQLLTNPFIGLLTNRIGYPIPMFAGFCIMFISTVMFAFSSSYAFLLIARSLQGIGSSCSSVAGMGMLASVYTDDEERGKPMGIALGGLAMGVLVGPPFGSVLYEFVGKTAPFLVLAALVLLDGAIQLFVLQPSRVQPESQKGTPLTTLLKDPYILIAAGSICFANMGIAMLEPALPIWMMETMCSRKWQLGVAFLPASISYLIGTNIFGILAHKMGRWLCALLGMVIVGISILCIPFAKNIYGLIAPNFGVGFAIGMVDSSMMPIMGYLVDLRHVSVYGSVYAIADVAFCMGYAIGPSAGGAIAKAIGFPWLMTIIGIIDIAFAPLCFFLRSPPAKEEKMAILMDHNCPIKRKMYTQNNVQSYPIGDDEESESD
# Procedure, shortened: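 Rat forebrain tissue preparation used in a cell-free radioligand binding format; displacement read by filter-based scintillation counting 1 hour after dosing. Primary screen in duplicate at 25 uM, actives then run in concentration series; loss of signal versus DMSO baseline.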
# [4] = biological target: rat Monoamine Oxidase, MAO-B, Central (MAOBC), Maob (gene 25750) (UniProt P19643); assay: NVS_ENZ_rMAOBC: NovaScreen (NVS) Enzymatic Assay for rat Monoamine Oxidase, MAO-B, Central (MAOBC) (AID 2283238)
# Chain of rat Monoamine Oxidase, MAO-B, Central (MAOBC), Maob (gene 25750) (P19643 whole entry, looked up): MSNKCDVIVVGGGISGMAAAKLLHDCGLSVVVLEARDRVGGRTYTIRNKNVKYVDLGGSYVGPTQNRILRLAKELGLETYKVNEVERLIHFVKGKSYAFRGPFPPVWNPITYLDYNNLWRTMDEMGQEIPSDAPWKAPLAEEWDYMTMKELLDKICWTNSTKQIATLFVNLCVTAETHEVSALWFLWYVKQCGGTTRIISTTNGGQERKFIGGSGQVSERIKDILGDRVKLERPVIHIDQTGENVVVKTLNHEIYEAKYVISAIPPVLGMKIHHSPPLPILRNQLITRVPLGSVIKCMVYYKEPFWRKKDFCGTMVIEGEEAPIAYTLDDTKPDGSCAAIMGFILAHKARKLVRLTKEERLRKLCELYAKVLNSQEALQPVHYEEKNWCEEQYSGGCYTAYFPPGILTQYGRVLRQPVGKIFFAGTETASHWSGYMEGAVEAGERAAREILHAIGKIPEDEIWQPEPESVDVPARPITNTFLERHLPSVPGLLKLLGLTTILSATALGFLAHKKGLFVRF
# Procedure, shortened: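 Rat brain tissue extract served as the cell-free MAO-B source; enzyme activity was read by scintillation counting 1.17 hours after compound addition. Loss of signal versus DMSO baseline was fitted; primary single-concentration screen at 25 uM, follow-up concentration-response up to 50 uM.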
# [5] = biological target: human Protein Tyrosine Phosphatase Receptor Type C (PTPRC), PTPRC (gene 5788) (UniProt P08575); assay: NVS_ENZ_hPTPRC: NovaScreen (NVS) Enzymatic Assay for human Protein Tyrosine Phosphatase Receptor Type C (PTPRC) (AID 2283212)
# Chain of human Protein Tyrosine Phosphatase Receptor Type C (PTPRC), PTPRC (gene 5788) (P08575 whole entry, looked up): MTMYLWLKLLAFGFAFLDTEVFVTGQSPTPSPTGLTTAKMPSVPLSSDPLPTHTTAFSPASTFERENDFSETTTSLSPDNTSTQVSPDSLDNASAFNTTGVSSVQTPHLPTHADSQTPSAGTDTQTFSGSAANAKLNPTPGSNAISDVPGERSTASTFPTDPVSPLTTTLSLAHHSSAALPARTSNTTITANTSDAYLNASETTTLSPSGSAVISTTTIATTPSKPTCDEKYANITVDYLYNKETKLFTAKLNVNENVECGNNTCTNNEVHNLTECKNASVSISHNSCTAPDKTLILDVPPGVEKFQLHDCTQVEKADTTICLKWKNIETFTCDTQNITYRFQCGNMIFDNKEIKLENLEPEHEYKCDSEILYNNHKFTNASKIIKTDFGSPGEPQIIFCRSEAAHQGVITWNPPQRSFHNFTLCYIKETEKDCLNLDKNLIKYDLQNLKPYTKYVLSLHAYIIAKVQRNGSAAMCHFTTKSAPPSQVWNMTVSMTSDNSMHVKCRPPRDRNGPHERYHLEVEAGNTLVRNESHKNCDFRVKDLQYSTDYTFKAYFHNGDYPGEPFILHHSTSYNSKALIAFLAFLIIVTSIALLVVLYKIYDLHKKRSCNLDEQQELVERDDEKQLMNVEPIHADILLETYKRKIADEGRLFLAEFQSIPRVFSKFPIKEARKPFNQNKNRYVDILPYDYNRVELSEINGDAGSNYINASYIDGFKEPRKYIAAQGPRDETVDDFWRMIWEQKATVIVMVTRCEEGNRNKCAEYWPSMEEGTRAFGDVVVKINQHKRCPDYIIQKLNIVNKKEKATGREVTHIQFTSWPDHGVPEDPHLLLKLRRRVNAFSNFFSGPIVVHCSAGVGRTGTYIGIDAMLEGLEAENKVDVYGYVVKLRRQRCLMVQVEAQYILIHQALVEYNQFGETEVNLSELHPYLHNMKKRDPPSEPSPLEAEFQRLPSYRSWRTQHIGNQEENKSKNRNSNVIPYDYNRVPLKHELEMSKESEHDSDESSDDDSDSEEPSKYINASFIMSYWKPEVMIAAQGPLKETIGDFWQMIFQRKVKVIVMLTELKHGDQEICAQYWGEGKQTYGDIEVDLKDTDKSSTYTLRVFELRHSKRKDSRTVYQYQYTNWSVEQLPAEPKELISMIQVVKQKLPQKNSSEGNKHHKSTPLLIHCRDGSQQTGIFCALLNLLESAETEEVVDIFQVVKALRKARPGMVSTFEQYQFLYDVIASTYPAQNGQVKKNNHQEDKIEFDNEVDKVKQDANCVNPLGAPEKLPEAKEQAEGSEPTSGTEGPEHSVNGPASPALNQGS
# Procedure, shortened: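 Yeast-extracted human PTPRC used in a cell-free colorimetric enzyme activity read-out, 1 h after dosing. Primary screen in duplicate at 25 uM; actives rerun in concentration-response up to 50 uM, DMSO as baseline.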
# [6] = test system: rat Monoamine Oxidase, MAO-A, Central (MAOAC), gene 29253; assay: NVS_ENZ_rMAOAC: NovaScreen (NVS) Enzymatic Assay for rat Monoamine Oxidase, MAO-A, Central (MAOAC) (AID 2283243);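 also: potency refers to inhibition seen as signal drop below DMSO baseline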
# Procedure, shortened: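 Rat brain tissue extract used as enzyme source in a cell-free radiometric assay, read by scintillation counting 1.5 hours after dosing. Loss of signal relative to DMSO baseline scored; primary screen at 25 uM in duplicate, actives followed up in concentration series.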
# [7] = Tanguay_ZF_120hpf_MUSC: Oregon State University Tanguay Lab 120 Hour Post-fertilization zebrafish Assay for Muscle Malformation (AID 2284401; active = hit-call score of the fitted dose curve at least 0.9, where 1 is the maximum; inactive = score below 0.9)
# Procedure, shortened: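 Dechorionated Tropical 5D wild-type zebrafish embryos exposed statically from 6 to 120 hpf at 28C, one per well, in 0.64% DMSO. Muscle malformation scored present/absent by brightfield microscopy at 120 hpf, fitted against DMSO.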
# [8] = biological target: Voltage-dependent N-type calcium channel subunit alpha-1B (Rattus norvegicus) (UniProt Q02294); assay: NVS_IC_rCaChN: NovaScreen (NVS) Ion Channel Assay for rat Calcium Channel, Type N (CaChN) (AID 2283317)
# [9] = biological target: bovine Gamma-Aminobutyric Acid Type A Receptor BDZ, alpha 1 site (GABARa1), GABRA1 (gene 780973) (UniProt P08219); assay: NVS_LGIC_bGABARa1: NovaScreen (NVS) Ligand-Gated Ion Channel Assay for bovine Gamma-Aminobutyric Acid Type A Receptor BDZ, alpha 1 site (GABARa1) (AID 2283321)
# Chain of bovine Gamma-Aminobutyric Acid Type A Receptor BDZ, alpha 1 site (GABARa1), GABRA1 (gene 780973) (P08219 whole entry, looked up): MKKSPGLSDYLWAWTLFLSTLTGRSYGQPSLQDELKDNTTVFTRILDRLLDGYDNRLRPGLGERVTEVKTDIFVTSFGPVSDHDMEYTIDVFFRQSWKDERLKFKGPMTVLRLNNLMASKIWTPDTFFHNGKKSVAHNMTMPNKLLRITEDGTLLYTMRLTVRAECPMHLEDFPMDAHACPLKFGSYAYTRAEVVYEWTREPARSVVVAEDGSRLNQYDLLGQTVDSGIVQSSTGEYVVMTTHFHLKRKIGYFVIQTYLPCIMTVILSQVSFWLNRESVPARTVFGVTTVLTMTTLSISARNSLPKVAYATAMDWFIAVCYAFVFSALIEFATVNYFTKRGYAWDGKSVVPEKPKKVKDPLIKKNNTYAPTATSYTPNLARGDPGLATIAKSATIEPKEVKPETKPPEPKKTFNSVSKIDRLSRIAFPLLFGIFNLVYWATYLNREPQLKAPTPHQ
# Procedure, shortened: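 Radioligand competition binding on bovine cortical membranes, 0.75 h, filter-based scintillation counting. Primary single concentration 25 uM in duplicate; actives rerun in concentration-response to 50 uM max. Loss of signal fitted versus DMSO.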
# [10] = biological target: Bile acid receptor (Homo sapiens) (UniProt Q96RI1); assay: NVS_NR_hFXR_Agonist: NovaScreen (NVS) Nuclear Receptor Binding Assay for human Farnesoid X Receptor Agonism (FXR) (AID 2283347)
# Procedure, shortened: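 Cell-free TR-FRET binding assay with extracted human FXR protein, agonist format, read 1 h after dosing. Primary screen at 25 uM single concentration in duplicate, actives retested in concentration series; gain of signal versus DMSO.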
# [11] = biological target: human Neonicotinoid receptor (NNR), CHRNA2 (gene 1135) (UniProt Q15822); assay: NVS_LGIC_hNNR_NBungSens: NovaScreen (NVS) Ligand-Gated Ion Channel Assay for human Neonicotinoid receptor (NNR) (AID 2283313)
# Chain of human Neonicotinoid receptor (NNR), CHRNA2 (gene 1135) (Q15822 whole entry, looked up): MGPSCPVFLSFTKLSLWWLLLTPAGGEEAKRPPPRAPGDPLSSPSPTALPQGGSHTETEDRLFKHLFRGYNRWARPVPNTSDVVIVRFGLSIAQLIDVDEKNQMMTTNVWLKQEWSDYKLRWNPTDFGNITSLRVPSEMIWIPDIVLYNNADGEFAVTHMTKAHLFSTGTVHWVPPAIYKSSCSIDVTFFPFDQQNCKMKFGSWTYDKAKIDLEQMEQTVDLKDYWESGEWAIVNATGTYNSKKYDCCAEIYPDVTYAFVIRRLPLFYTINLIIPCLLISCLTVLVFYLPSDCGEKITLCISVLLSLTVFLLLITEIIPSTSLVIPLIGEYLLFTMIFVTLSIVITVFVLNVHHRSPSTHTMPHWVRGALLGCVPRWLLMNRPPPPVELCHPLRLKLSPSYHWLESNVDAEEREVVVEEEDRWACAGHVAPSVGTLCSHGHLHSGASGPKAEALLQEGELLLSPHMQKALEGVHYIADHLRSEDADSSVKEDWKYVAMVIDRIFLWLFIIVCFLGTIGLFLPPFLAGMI
# Procedure, shortened: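 Radioligand displacement on human neuroblastoma membranes, 2 h, filter-based scintillation counting. Primary screen in duplicate at 25 uM; chemicals passing threshold (e.g. 30% inhibition) run singleton concentration-response to 50 uM; loss of binding fitted versus DMSO.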
# [12] = TOX21_TRB_BLA_Agonist_Followup_viability: Viability Assessment in the Tox21 Thyroid Hormone Receptor beta Agonism Beta-lactamase (BLA) Follow-Up Assay (AID 2283956)
# Procedure, shortened: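 TRb-bla HEK293T cells (GAL4-DBD/human TRb LBD) in 2% charcoal-stripped FBS medium were exposed 18 h at 37C to 11 concentrations in triplicate. CellTiter-Glo ATP luminescence was read after 30 min at room temperature, with bidirectional fitting against DMSO.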
# [13] = biological target: rat Corticotropin Releasing Factor Receptor (CRF), Crhr1 (gene 58959) (UniProt P35353); assay: NVS_GPCR_rCRF: NovaScreen (NVS) G Protein-Coupled Receptor Assay for rat Corticotropin Releasing Factor Receptor (CRF) (AID 2283300)
# Procedure, shortened: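 Rat cortical membranes used as receptor source in a radioligand competitive displacement binding assay; scintillation read 2 h after dosing. Primary screen run in duplicate at 25 uM; loss of signal versus DMSO baseline indicates binding.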
smiles,measurement,setting,value
CC=CC(=O)C1=C(C)C=CCC1(C)C,outcome,[1],inactive
same,outcome,[2],inactive
CCN(CCC#N)c1ccc(N=Nc2ccc([N+](=O)[O-])cc2)cc1,outcome,[1],inactive
same,outcome,[2],inactive
same,outcome,[3],inactive
CCOCCOCCO,outcome,[1],inactive
same,outcome,[4],inactive
CC1(C)[C@H](C(=O)OCc2cccc(Oc3ccccc3)c2)[C@@H]1C=C(Cl)Cl,outcome,[1],inactive
same,AC50,[2],15.7 µM (active)
O=C(O)Cc1ccccc1Nc1c(Cl)cccc1Cl,outcome,[1],inactive
same,outcome,[5],inactive
CCc1cccc(CC)c1,outcome,[1],inactive
same,outcome,[2],inactive
CCCCCCCC(=O)OCC,outcome,[1],inactive
same,AC50,[6],37.3 µM (active)
O=C(O)C[C@H](O)C[C@H](O)/C=C/c1c(C2CC2)nc2ccccc2c1-c1ccc(F)cc1,outcome,[1],inactive
same,AC50,[2],0.161 µM (active)
CCCCCc1ccc(O)cc1,outcome,[1],inactive
same,AC50,[6],17.3 µM (active)
CCOC(=O)CC(C)O (centres undefined),outcome,[1],inactive
same,outcome,[6],inactive
OCC(F)(F)C(F)(F)C(F)(F)C(F)F,outcome,[1],inactive
same,outcome,[7],inactive
C=CC(=O)OCC(F)(F)C(F)(F)C(F)(F)C(F)(F)C(F)(F)C(F)(F)C(F)(F)C(F)F,outcome,[1],inactive
same,outcome,[7],inactive
COC(=O)CSc1cc(N=c2sc(=O)n3n2CCCC3)c(F)cc1Cl,outcome,[1],inactive
same,outcome,[8],inactive
same,outcome,[9],inactive
O=C1CCC(=O)N1,outcome,[1],inactive
same,outcome,[3],inactive
O=C(CC(=O)C(F)(F)C(F)(F)C(F)(F)F)c1cccs1,outcome,[1],inactive
same,outcome,[7],inactive
CCN(CC)c1ccc(N=Nc2ccccc2)cc1,outcome,[1],inactive
same,outcome,[3],inactive
CC(C)OC(=O)C(C)(C)Oc1ccc(C(=O)c2ccc(Cl)cc2)cc1,outcome,[1],inactive
same,AC50,[10],25 µM (active)
NC(=O)C(F)(F)C(F)(F)C(F)(F)F,outcome,[1],inactive
same,outcome,[7],inactive
O=C(O)C(F)(F)C(F)(F)C(F)(F)C(F)(F)F,outcome,[1],inactive
same,outcome,[7],inactive
NCCOCCOCCN,outcome,[1],inactive
same,outcome,[11],inactive
CCCCCCCCCCC,outcome,[1],inactive
same,outcome,[12],inactive
c1ccc2c(c1)ccc1ccccc12,outcome,[1],inactive
same,outcome,[3],inactive
CC(=O)S[C@@H]1CC2=CC(=O)CC[C@]2(C)[C@H]2CC[C@@]3(C)[C@@H](CC[C@@]34CCC(=O)O4)[C@H]12,outcome,[1],inactive
same,outcome,[3],inactive
FC(F)(F)COC(OCC(F)(F)F)OCC(F)(F)F,outcome,[1],inactive
same,outcome,[7],inactive
CC(=N[Si](C)(C)C)O[Si](C)(C)C,outcome,[1],inactive
same,outcome,[3],inactive
CN1CCN(C)CC1,outcome,[1],inactive
same,outcome,[3],inactive
O=S(=O)(OCC(F)F)C(F)(F)F,outcome,[1],inactive
same,outcome,[7],inactive
CSc1ccc(O)cc1C,outcome,[1],inactive
same,AC50,[6],15.7 µM (active)
O=S(=O)(OCCOC(F)(F)F)C(F)(F)F,outcome,[1],inactive
same,outcome,[7],inactive
Clc1ccc2c(Cl)ccnc2c1,outcome,[1],inactive
same,AC50,[6],20.8 µM (active)
Oc1ccc(/C=C/c2cc(O)cc(O)c2)cc1,outcome,[1],inactive
same,AC50,[6],1.58 µM (active)
same,AC50,[3],21 µM (active)
O=C(O)C(F)(OC(F)(F)C(F)(OC(F)(F)C(F)(OC(F)(F)C(F)(F)C(F)(F)F)C(F)(F)F)C(F)(F)F)C(F)(F)F (centres undefined),outcome,[1],inactive
same,outcome,[7],inactive
CCC(=C(c1ccc(O)cc1)c1ccc(OCCN(C)C)cc1)c1ccccc1,outcome,[1],inactive
same,outcome,[8],inactive
same,AC50,[3],0.626 µM (active)
O=C(O)CCC(F)(F)C(F)(F)C(F)(F)C(F)(F)C(F)(F)F,outcome,[1],inactive
same,outcome,[7],inactive
OCC(F)(F)C(F)(F)C(F)(F)C(F)(F)C(F)(F)C(F)F,outcome,[1],inactive
same,outcome,[7],inactive
FC(F)(F)C(F)(F)C(F)(F)C(F)(F)C(F)(F)C(F)(F)CC1CO1 (centres undefined),outcome,[1],inactive
same,outcome,[7],inactive
CCN(CC)c1ccc(C=O)c(O)c1,outcome,[1],inactive
same,AC50,[6],17.5 µM (active)
same,outcome,[3],inactive
C[Si](Cl)(Cl)CCC(F)(F)C(F)(F)C(F)(F)C(F)(F)C(F)(F)C(F)(F)F,outcome,[1],inactive
same,outcome,[7],inactive
CN(CCO)S(=O)(=O)C(F)(F)C(F)(F)C(F)(F)C(F)(F)C(F)(F)C(F)(F)C(F)(F)C(F)(F)F,outcome,[1],inactive
same,outcome,[7],inactive
O=C(CCCCCCCCc1cccnc1)N1CCC(C=C(c2ccccc2)c2ccccc2)CC1,outcome,[1],inactive
same,outcome,[8],inactive
CC1=C(C)S(=O)(=O)CCS1(=O)=O,outcome,[1],inactive
same,outcome,[3],inactive
CN(C)C(=O)Nc1ccc(Cl)c(Cl)c1,outcome,[1],inactive
same,AC50,[6],13.6 µM (active)
Cc1cc(F)ccc1-c1cc(N2CC[C@@H](O)[C@H]2CO)ncc1N(C)C(=O)C(C)(C)c1cc(C(F)(F)F)cc(C(F)(F)F)c1,outcome,[1],inactive
same,AC50,[3],11.7 µM (active)
CCC(=O)OC/C=C(\C)CCC=C(C)C,outcome,[1],inactive
same,outcome,[6],inactive
Clc1cccc(Cl)n1,outcome,[1],inactive
same,outcome,[6],inactive
OCCC(F)(F)C(F)(F)C(F)(F)C(F)(F)C(F)(F)C(F)(F)C(F)(F)C(F)(F)F,outcome,[1],inactive
same,outcome,[13],inactive
same,outcome,[7],inactive
Cc1cnccn1,outcome,[1],inactive
same,outcome,[3],inactive
O=P(O)(O)CCC(F)(F)C(F)(F)C(F)(F)C(F)(F)C(F)(F)C(F)(F)C(F)(F)C(F)(F)F,outcome,[1],inactive
same,outcome,[7],inactive
NC(=O)C(F)(F)C(F)(F)C(F)(F)C(F)(F)F,outcome,[1],inactive
same,outcome,[7],inactive
O=C(O)CCC(F)(F)C(F)(F)C(F)(F)C(F)(F)C(F)(F)C(F)(F)C(F)(F)F,outcome,[1],inactive
same,outcome,[7],inactive
CCCCCCCCC(F)(F)C(F)(F)C(F)(F)C(F)(F)C(F)(F)C(F)(F)F,outcome,[1],inactive
same,outcome,[7],inactive
FC(F)(F)C(F)(F)C(F)(F)C(F)(F)C(F)(F)C(F)(F)CC[Si](Cl)(Cl)Cl,outcome,[1],inactive
same,outcome,[7],inactive
OCCC(F)(F)C(F)(F)C(F)(F)C(F)(F)F,outcome,[1],inactive
same,outcome,[7],inactive
C=CC(F)(F)C(F)(F)C(F)(F)C(F)(F)C(F)(F)C(F)(F)C(F)(F)C(F)(F)C=C,outcome,[1],inactive
same,outcome,[7],inactive
